{
  "source": "the supplement of paper PMC8728848",
  "binders": {"B1": {"name": "CLEC5A (Homo sapiens), Q9NY25 (protein)", "chain": "MNWHMIISGLIVVVLKVVGMTLFLLYFPQIFNKSNDGFTTTRSYGTVSQIFGSSSPSPNGFITTRSYGTVCPKDWEFYQARCFFLSTSESSWNESRDFCKGKGSTLAIVNTPEKLKFLQDITDAEKYFIGLIYHREEKRWRWINNSVFNGNVTNQNQNFNCATIGLTKTFDAASCDISYRRICEKNAK"}},
  "assay_in_all_cases": "glycan array binding signal (z-score within array); higher = stronger binding",
  "settings_in_all_cases": "glycan notation: IUPAC condensed, linker removed",
  "key": {"[1]": {"target": "4d8dNeu5Ac(a2-3)Gal(b1-4)Glc", "method_in_brief": "(§1)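 Negative Z-scores can be read as non-binding. The Z-score is calculated within each array and then averaged across arrays of one protein sequence at different concentrations or buffers and across linkers. Arrays, 3228 in all, were curated from the Consortium for Functional Glycomics database and kept only where the protein sequence was available.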"}, "[2]": {"target": "4dNeu5Ac(a2-3)Gal(b1-4)Glc", "method_in_brief": "as §1"}, "[3]": {"target": "Fuc(a1-2)Gal(b1-3)GlcNAc(b1-2)Man(a1-3)[Fuc(a1-2)Gal(b1-3)GlcNAc(b1-2)Man(a1-6)]Man(b1-4)GlcNAc(b1-4)GlcNAc", "method_in_brief": "as §1"}, "[4]": {"target": "Fuc(a1-2)Gal(b1-3)[Fuc(a1-4)]GlcNAc(b1-2)Man(a1-3)[Fuc(a1-2)Gal(b1-3)[Fuc(a1-4)]GlcNAc(b1-2)Man(a1-3)]Man(b1-4)GlcNAc(b1-4)GlcNAc", "method_in_brief": "as §1"}, "[5]": {"target": "Fuc(a1-2)[Gal(a1-3)]Gal(b1-3)GlcNAc", "method_in_brief": "as §1"}, "[6]": {"target": "Fuc(a1-2)[Gal(a1-3)]Gal(b1-4)GlcNAc(b1-3)[Fuc(a1-2)[Gal(a1-3)]Gal(b1-4)GlcNAc(b1-6)]GalNAc", "method_in_brief": "as §1"}, "[7]": {"target": "Fuc(a1-2)[GalNAc(a1-3)]Gal(b1-4)GlcNAc(b1-2)Man(a1-3)[Fuc(a1-2)[GalNAc(a1-3)]Gal(b1-4)GlcNAc(b1-2)Man(a1-6)]Man(b1-4)GlcNAc(b1-4)[Fuc(a1-6)]GlcNAc", "method_in_brief": "as §1"}, "[8]": {"target": "Fuc(a1-2)[GalNAc(a1-3)]Gal(b1-4)GlcNAc(b1-3)Gal(b1-4)GlcNAc", "method_in_brief": "as §1"}, "[9]": {"target": "Fuc(a1-2)[GalNAc(a1-3)]Gal(b1-4)[Fuc(a1-3)]GlcNAc(b1-3)GalNAc", "method_in_brief": "as §1"}, "[10]": {"target": "Fuc(a1-3)[Gal(b1-4)]GlcNAc(b1-3)[Fuc(a1-2)]Gal(b1-4)Glc", "method_in_brief": "as §1"}, "Fuc(a1-4)GlcNAc": {"target": "Fuc(a1-4)GlcNAc", "method_in_brief": "as §1"}, "[11]": {"target": "Gal(b1-3)Gal(b1-4)GlcNAc(b1-2)Man(a1-3)[Gal(b1-3)Gal(b1-4)GlcNAc(b1-2)Man(a1-6)]Man(b1-4)GlcNAc(b1-4)GlcNAc", "method_in_brief": "as §1"}, "[12]": {"target": "Gal(b1-3)GlcNAc(a1-6)Gal(b1-4)GlcNAc", "method_in_brief": "as §1"}, "[13]": {"target": "Gal(b1-3)GlcNAc(b1-3)Gal(b1-4)Glc", "method_in_brief": "as §1"}, "[14]": {"target": "Gal(b1-3)GlcNAc(b1-3)Gal(b1-4)[Fuc(a1-3)]GlcNAc(b1-6)[Gal(b1-3)GlcNAc(b1-3)]Gal(b1-4)Glc", "method_in_brief": "as §1"}, "[15]": {"target": "Gal(b1-3)[Fuc(a1-4)]GlcNAc(b1-2)Man(a1-3)[Gal(b1-3)[Fuc(a1-4)]GlcNAc(b1-2)Man(a1-6)]Man(b1-4)GlcNAc(b1-4)GlcNAc", "method_in_brief": "as §1"}, "[16]": {"target": "Gal(b1-3)[Fuc(a1-4)]GlcNAc(b1-3)Gal(b1-4)[Fuc(a1-3)]GlcNAc", "method_in_brief": "as §1"}, "[17]": {"target": "Gal(b1-3)[Fuc(a1-4)]GlcNAc(b1-3)Gal(b1-4)[Fuc(a1-3)]GlcNAc(b1-6)[Gal(b1-3)[Fuc(a1-4)]GlcNAc(b1-3)]Gal(b1-4)Glc", "method_in_brief": "as §1"}, "[18]": {"target": "Gal(b1-3)[Neu5Ac(a2-6)]GalNAc", "method_in_brief": "as §1"}, "Gal(b1-4)Glc": {"target": "Gal(b1-4)Glc", "method_in_brief": "as §1"}, "[19]": {"target": "Gal(b1-4)GlcNAc(b1-2)Man(a1-6)[GlcNAc(b1-2)Man(a1-3)]Man(b1-4)GlcNAc(b1-4)[Fuc(a1-6)]GlcNAc", "method_in_brief": "as §1"}, "[20]": {"target": "Gal(b1-4)GlcNAc(b1-2)Man(a1-6)[Man(a1-3)]Man(b1-4)GlcNAc(b1-4)[Fuc(a1-6)]GlcNAc", "method_in_brief": "as §1"}, "[21]": {"target": "Gal(b1-4)GlcNAc(b1-3)Gal(b1-4)GlcNAc(b1-2)Man(a1-3)[Gal(b1-4)GlcNAc(b1-3)Gal(b1-4)GlcNAc(b1-2)Man(a1-6)]Man(b1-4)GlcNAc(b1-4)[Fuc(a1-6)]GlcNAc", "method_in_brief": "as §1"}, "[22]": {"target": "Gal(b1-4)GlcNAc(b1-3)Gal(b1-4)GlcNAc(b1-3)Gal(b1-4)GlcNAc", "method_in_brief": "as §1"}, "[23]": {"target": "Gal(b1-4)GlcNAc(b1-3)Gal(b1-4)GlcNAc(b1-3)Gal(b1-4)GlcNAc(b1-3)Gal(b1-4)GlcNAc(b1-2)Man(a1-3)[Gal(b1-4)GlcNAc(b1-3)Gal(b1-4)GlcNAc(b1-3)Gal(b1-4)GlcNAc(b1-3)Gal(b1-4)GlcNAc(b1-2)Man(a1-6)]Man(b1-4)GlcNAc(b1-4)[Fuc(a1-6)]GlcNAc", "method_in_brief": "as §1"}, "[24]": {"target": "Gal(b1-4)GlcNAc(b1-3)Gal(b1-4)GlcNAc(b1-3)Gal(b1-4)GlcNAc(b1-3)Gal(b1-4)GlcNAc(b1-3)Gal(b1-4)GlcNAc(b1-2)[Gal(b1-4)GlcNAc(b1-3)Gal(b1-4)GlcNAc(b1-3)Gal(b1-4)GlcNAc(b1-3)Gal(b1-4)GlcNAc(b1-3)Gal(b1-4)GlcNAc(b1-6)]Man(a1-6)[Gal(b1-4)GlcNAc(b1-3)Gal(b1-4)GlcNAc(b1-3)Gal(b1-4)GlcNAc(b1-3)Gal(b1-4)GlcNAc(b1-3)Gal(b1-4)GlcNAc(b1-2)Man(a1-3)]Man(b1-4)GlcNAc(b1-4)[Fuc(a1-6)]GlcNAc", "method_in_brief": "as §1"}, "[25]": {"target": "Gal(b1-4)GlcNAc(b1-3)[Fuc(a1-3)GlcNAc(b1-6)]Gal(b1-4)Glc", "method_in_brief": "as §1"}, "[26]": {"target": "Gal(b1-4)GlcNAc(b1-3)[Fuc(a1-3)[Gal(b1-4)]GlcNAc(b1-6)]Gal(b1-4)Glc", "method_in_brief": "as §1"}, "[27]": {"target": "Gal(b1-4)GlcNAc(b1-6)[Gal(b1-3)]GalNAc", "method_in_brief": "as §1"}, "[28]": {"target": "Gal3S(b1-3)[Fuc(a1-4)]GlcNAc", "method_in_brief": "as §1"}, "[29]": {"target": "GalNAc(a1-3)GalNAc(a1-3)Gal(a1-4)Gal(b1-4)GlcNAc", "method_in_brief": "as §1"}, "GalNAc(b1-4)Gal(b1-4)Glc": {"target": "GalNAc(b1-4)Gal(b1-4)Glc", "method_in_brief": "as §1"}, "GalNAc(b1-4)GlcNAc": {"target": "GalNAc(b1-4)GlcNAc", "method_in_brief": "as §1"}, "[30]": {"target": "GalNAc(b1-4)GlcNAc(b1-3)GalNAc(b1-4)GlcNAc", "method_in_brief": "as §1"}, "GalNAc3S(b1-4)GlcNAc": {"target": "GalNAc3S(b1-4)GlcNAc", "method_in_brief": "as §1"}, "[31]": {"target": "Glc(a1-3)Glc(a1-3)Man(a1-2)Man(a1-2)Man(a1-3)[Man(a1-3)[Man(a1-6)]Man(a1-6)]Man(b1-4)GlcNAc", "method_in_brief": "as §1"}, "[32]": {"target": "Glc(a1-4)Glc(a1-4)Glc(a1-4)Glc(a1-4)Glc(a1-4)Glc", "method_in_brief": "as §1"}, "Glc(a1-6)Glc": {"target": "Glc(a1-6)Glc", "method_in_brief": "as §1"}},
  "note": "The sample as a whole holds a higher share of the strongest signals than the screen did.",
  "data": [
    {"binder": "B1", "values": [
      {"measurement": "glycan array binding signal (z-score)", "setting": "[1]", "value": -0.32},
      {"measurement": "glycan array binding signal (z-score)", "setting": "[2]", "value": -0.32},
      {"measurement": "glycan array binding signal (z-score)", "setting": "[3]", "value": 0.119},
      {"measurement": "glycan array binding signal (z-score)", "setting": "[4]", "value": 0.282},
      {"measurement": "glycan array binding signal (z-score)", "setting": "[5]", "value": -0.016},
      {"measurement": "glycan array binding signal (z-score)", "setting": "[6]", "value": 2},
      {"measurement": "glycan array binding signal (z-score)", "setting": "[7]", "value": 0.189},
      {"measurement": "glycan array binding signal (z-score)", "setting": "[8]", "value": 0.56},
      {"measurement": "glycan array binding signal (z-score)", "setting": "[9]", "value": 2.38},
      {"measurement": "glycan array binding signal (z-score)", "setting": "[10]", "value": -0.32},
      {"measurement": "glycan array binding signal (z-score)", "setting": "Fuc(a1-4)GlcNAc", "value": 11.1},
      {"measurement": "glycan array binding signal (z-score)", "setting": "[11]", "value": 2.62},
      {"measurement": "glycan array binding signal (z-score)", "setting": "[12]", "value": -0.327},
      {"measurement": "glycan array binding signal (z-score)", "setting": "[13]", "value": -0.282},
      {"measurement": "glycan array binding signal (z-score)", "setting": "[14]", "value": -0.154},
      {"measurement": "glycan array binding signal (z-score)", "setting": "[15]", "value": 1.69},
      {"measurement": "glycan array binding signal (z-score)", "setting": "[16]", "value": -0.037},
      {"measurement": "glycan array binding signal (z-score)", "setting": "[17]", "value": -0.32},
      {"measurement": "glycan array binding signal (z-score)", "setting": "[18]", "value": -0.023},
      {"measurement": "glycan array binding signal (z-score)", "setting": "Gal(b1-4)Glc", "value": -0.243},
      {"measurement": "glycan array binding signal (z-score)", "setting": "[19]", "value": -0.031},
      {"measurement": "glycan array binding signal (z-score)", "setting": "[20]", "value": 4.98},
      {"measurement": "glycan array binding signal (z-score)", "setting": "[21]", "value": 0.05},
      {"measurement": "glycan array binding signal (z-score)", "setting": "[22]", "value": 0.076},
      {"measurement": "glycan array binding signal (z-score)", "setting": "[23]", "value": 1.88},
      {"measurement": "glycan array binding signal (z-score)", "setting": "[24]", "value": 0.25},
      {"measurement": "glycan array binding signal (z-score)", "setting": "[25]", "value": -0.199},
      {"measurement": "glycan array binding signal (z-score)", "setting": "[26]", "value": -0.031},
      {"measurement": "glycan array binding signal (z-score)", "setting": "[27]", "value": -0.196},
      {"measurement": "glycan array binding signal (z-score)", "setting": "[28]", "value": 0.015},
      {"measurement": "glycan array binding signal (z-score)", "setting": "[29]", "value": -0.892},
      {"measurement": "glycan array binding signal (z-score)", "setting": "GalNAc(b1-4)Gal(b1-4)Glc", "value": -0.144},
      {"measurement": "glycan array binding signal (z-score)", "setting": "GalNAc(b1-4)GlcNAc", "value": -0.135},
      {"measurement": "glycan array binding signal (z-score)", "setting": "[30]", "value": -0.136},
      {"measurement": "glycan array binding signal (z-score)", "setting": "GalNAc3S(b1-4)GlcNAc", "value": -0.162},
      {"measurement": "glycan array binding signal (z-score)", "setting": "[31]", "value": -0.32},
      {"measurement": "glycan array binding signal (z-score)", "setting": "[32]", "value": 1.32},
      {"measurement": "glycan array binding signal (z-score)", "setting": "Glc(a1-6)Glc", "value": 1.7}
    ]}
  ]
}
